Holding throughout (experiment): DAPPL (digital affinity profiling via proximity ligation, sequencing); 10 mM Tris-HCl pH 7.5, 50 mM NaCl, 1 mM DTT, 4% glycerol, room temperature, 30 min; GST-TFs on glutathione beads, 16-mer random dsDNA library, 0.1% formaldehyde crosslink after washing; high values mean tight binding
One assay has as its target T1, FEV (Homo sapiens, UniProt Q99581 1-238).
T1 sequence: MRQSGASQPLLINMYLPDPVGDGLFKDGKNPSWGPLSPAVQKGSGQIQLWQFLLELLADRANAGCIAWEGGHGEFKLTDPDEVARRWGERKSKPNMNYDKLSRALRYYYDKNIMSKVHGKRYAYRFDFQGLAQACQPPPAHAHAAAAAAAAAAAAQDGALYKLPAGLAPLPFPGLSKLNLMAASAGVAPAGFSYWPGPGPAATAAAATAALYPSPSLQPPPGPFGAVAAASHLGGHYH
Particulars: protein: recombinant; tags: N-terminal GST; dsDNA, one strand shown. The procedure, abridged: (§1)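 Binding signal is each hexamer's read frequency for a factor divided by its frequency in the tag-only sample. The factors were GST-fused human transcription factors from yeast, captured on glutathione beads, DNA-barcoded and pooled with that sample. Pools were incubated with 200 nmole of a random double-stranded 16-mer DNA library in Tris/NaCl/DTT/glycerol buffer at room temperature for 30 min, then washed, crosslinked with 0.1% formaldehyde, proximity-ligated with BsaI/T4 ligase (1 h, 37 °C), PCR-amplified and sequenced on an Illumina NextSeq500.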

The target of the next assay is ETV5 (Homo sapiens, UniProt P41161 1-510). The note with it: protein: recombinant; tags: N-terminal GST; dsDNA, one strand shown. Summed up:
as §1

A further assay has as its target HSF1 (Homo sapiens, UniProt Q00613 1-529). Particulars: protein: recombinant; tags: N-terminal GST; chain copies: 3; dsDNA, one strand shown. The procedure, abridged: as §1
For the next assay, the target named is T2, SPIC (Homo sapiens, UniProt Q8N5J4 1-248).
T2 sequence: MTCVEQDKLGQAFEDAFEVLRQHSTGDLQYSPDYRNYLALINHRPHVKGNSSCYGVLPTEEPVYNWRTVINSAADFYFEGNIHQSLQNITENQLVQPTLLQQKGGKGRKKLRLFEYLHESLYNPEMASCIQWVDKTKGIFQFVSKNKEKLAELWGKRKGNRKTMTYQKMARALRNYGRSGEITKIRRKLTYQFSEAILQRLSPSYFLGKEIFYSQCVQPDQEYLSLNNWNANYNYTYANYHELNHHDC
Particulars: protein: recombinant; tags: N-terminal GST; dsDNA, one strand shown. Summed up:
as §1

A further assay has as its target ELF4 (Homo sapiens, UniProt Q99607 1-663). The note with it: protein: recombinant; tags: N-terminal GST; dsDNA, one strand shown. The procedure, abridged: as §1
A further assay addresses T3, ELK4 (Homo sapiens, UniProt P28324-2 1-405).
T3 sequence: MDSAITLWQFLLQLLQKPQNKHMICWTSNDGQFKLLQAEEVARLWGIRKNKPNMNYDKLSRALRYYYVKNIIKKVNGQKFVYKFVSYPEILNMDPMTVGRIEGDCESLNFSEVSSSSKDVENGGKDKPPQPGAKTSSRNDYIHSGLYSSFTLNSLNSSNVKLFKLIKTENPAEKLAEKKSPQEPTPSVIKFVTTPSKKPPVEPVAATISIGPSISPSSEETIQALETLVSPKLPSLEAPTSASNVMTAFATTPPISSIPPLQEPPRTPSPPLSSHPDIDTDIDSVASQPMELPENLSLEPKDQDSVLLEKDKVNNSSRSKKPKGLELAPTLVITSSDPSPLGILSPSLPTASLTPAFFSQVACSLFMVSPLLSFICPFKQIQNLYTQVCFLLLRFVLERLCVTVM
Particulars: protein: recombinant; tags: N-terminal GST; dsDNA, one strand shown. The procedure, abridged:
as §1

Another assay deals with T4, ETV2 (Homo sapiens, UniProt O00321 1-342).
T4 sequence: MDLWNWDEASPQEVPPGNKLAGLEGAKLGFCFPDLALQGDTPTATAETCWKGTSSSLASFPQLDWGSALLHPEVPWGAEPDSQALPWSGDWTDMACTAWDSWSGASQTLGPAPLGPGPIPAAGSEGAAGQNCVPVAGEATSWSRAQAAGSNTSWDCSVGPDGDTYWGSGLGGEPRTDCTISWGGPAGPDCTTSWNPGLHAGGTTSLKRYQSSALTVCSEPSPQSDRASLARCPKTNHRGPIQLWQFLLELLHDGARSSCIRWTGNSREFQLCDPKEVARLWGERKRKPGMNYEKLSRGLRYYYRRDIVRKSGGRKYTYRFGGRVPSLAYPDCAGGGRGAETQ
The note with it: protein: recombinant; tags: N-terminal GST; dsDNA, one strand shown. The procedure, abridged:
as §1

The next assay concerns the target T5, ELF3 (Homo sapiens, UniProt P78545 1-371).
T5 sequence: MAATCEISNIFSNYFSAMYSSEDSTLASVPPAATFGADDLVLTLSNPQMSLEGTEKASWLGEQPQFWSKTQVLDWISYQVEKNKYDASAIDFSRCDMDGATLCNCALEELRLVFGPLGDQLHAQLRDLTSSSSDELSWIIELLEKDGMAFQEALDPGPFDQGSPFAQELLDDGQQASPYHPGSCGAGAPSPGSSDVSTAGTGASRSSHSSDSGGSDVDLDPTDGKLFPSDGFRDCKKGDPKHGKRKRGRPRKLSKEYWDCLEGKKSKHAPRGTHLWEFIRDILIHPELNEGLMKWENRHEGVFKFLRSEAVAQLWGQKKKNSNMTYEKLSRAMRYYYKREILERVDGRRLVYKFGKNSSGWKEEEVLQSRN
Particulars: protein: recombinant; tags: N-terminal GST; dsDNA, one strand shown. The procedure, abridged: as §1

The next assay deals with CRX (Homo sapiens, UniProt O43186 1-299). Particulars: protein: recombinant; tags: N-terminal GST; dsDNA, one strand shown. The procedure, abridged: as §1
CRX, sequence (O43186 whole entry): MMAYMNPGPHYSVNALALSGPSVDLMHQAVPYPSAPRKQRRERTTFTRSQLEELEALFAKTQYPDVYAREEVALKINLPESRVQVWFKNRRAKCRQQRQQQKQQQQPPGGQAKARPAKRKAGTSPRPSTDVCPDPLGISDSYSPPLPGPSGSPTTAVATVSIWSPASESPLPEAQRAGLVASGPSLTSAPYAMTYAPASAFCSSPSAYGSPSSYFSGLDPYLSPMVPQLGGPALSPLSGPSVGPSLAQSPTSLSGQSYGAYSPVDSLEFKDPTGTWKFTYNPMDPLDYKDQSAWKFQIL
The target of another assay is ETV1 (Homo sapiens, UniProt P50549 1-477). Particulars: protein: recombinant; tags: N-terminal GST; dsDNA, one strand shown. The procedure, abridged:
as §1

The next assay has as its target T6, ERF (Homo sapiens, UniProt P50548 1-548).
T6 sequence: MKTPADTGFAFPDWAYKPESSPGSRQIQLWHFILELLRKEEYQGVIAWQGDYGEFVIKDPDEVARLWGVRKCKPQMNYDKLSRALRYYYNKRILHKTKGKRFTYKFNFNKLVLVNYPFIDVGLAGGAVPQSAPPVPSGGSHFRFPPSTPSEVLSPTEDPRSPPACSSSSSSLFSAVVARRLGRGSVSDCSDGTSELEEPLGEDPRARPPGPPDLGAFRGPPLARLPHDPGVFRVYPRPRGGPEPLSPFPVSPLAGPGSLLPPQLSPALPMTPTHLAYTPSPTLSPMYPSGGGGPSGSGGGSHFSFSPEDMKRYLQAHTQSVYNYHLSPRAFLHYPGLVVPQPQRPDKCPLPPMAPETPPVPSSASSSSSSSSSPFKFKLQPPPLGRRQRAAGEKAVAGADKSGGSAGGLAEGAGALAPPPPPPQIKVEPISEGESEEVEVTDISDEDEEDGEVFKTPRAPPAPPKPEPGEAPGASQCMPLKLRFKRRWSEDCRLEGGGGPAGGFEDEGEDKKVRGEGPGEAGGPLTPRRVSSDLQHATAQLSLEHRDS
Particulars: protein: recombinant; tags: N-terminal GST; dsDNA, one strand shown. The procedure, abridged: as §1

The target of a further assay is T7, ETV3L (Homo sapiens, UniProt Q6ZN32 1-361).
T7 sequence: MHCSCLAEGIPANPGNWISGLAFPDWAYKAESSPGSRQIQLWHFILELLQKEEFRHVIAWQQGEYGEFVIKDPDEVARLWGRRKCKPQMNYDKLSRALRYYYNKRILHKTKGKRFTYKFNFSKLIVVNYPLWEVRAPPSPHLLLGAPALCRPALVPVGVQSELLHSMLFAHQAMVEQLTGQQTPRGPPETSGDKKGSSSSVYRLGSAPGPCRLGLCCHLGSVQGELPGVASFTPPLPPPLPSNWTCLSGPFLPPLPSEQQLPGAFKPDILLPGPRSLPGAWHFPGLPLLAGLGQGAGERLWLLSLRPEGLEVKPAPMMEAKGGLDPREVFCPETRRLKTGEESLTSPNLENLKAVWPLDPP
Particulars: protein: recombinant; tags: N-terminal GST; dsDNA, one strand shown. The procedure, abridged:
as §1

The target of the next assay is T8, ETS2 (Homo sapiens, UniProt P15036 1-469).
T8 sequence: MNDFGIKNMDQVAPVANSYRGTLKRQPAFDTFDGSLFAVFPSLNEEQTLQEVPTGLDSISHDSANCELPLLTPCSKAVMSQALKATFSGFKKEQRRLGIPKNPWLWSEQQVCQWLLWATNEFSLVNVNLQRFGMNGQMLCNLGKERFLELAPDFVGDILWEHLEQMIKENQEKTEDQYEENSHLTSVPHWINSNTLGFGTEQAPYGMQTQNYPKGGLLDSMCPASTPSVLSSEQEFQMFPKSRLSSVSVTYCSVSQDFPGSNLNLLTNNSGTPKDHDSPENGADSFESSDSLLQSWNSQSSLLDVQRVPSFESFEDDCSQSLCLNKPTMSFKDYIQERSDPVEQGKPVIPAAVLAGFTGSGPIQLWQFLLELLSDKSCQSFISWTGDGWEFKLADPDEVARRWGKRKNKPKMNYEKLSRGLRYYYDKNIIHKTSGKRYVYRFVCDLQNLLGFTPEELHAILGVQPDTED
The note with it: protein: recombinant; tags: N-terminal GST; dsDNA, one strand shown. The procedure, abridged: as §1

The next assay concerns the target T9, SPDEF (Homo sapiens, UniProt O95238 1-335).
T9 sequence: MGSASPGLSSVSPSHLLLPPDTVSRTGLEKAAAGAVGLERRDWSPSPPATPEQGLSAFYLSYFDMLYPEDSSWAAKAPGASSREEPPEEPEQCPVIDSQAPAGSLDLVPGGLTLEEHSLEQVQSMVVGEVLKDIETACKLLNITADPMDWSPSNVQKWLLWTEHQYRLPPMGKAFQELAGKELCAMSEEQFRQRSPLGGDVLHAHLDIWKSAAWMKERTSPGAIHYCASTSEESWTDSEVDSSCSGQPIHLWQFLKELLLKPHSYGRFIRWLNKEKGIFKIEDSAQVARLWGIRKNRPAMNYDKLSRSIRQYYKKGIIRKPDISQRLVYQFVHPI
The note with it: protein: recombinant; tags: N-terminal GST; dsDNA, one strand shown. The procedure, abridged:
as §1

The target of a further assay is T10, ETV7 (Homo sapiens, UniProt Q9Y603 1-341).
T10 sequence: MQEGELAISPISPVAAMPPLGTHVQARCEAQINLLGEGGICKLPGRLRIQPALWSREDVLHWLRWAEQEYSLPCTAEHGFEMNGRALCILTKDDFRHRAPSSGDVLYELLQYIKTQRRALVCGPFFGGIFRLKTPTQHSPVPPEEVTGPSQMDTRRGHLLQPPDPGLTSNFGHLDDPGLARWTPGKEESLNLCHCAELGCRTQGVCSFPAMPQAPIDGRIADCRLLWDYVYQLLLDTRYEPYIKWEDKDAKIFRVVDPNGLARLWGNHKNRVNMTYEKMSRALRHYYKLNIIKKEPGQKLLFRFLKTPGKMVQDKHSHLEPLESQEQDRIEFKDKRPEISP
Particulars: protein: recombinant; tags: N-terminal GST; dsDNA, one strand shown. Summed up: as §1

A further assay deals with T11, ELF5 (Homo sapiens, UniProt Q9UKW6-2 1-255).
T11 sequence: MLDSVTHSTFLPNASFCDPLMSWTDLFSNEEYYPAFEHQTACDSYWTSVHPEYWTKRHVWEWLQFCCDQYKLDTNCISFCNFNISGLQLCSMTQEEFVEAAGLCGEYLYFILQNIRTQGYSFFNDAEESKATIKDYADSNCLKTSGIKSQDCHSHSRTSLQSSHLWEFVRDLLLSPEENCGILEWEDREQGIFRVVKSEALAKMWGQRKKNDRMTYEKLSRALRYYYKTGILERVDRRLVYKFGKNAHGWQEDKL
The note with it: protein: recombinant; tags: N-terminal GST; dsDNA, one strand shown. The procedure, abridged:
as §1

In the next assay the target is T12, ETV3 (Homo sapiens, UniProt P41162-2 1-143).
T12 sequence: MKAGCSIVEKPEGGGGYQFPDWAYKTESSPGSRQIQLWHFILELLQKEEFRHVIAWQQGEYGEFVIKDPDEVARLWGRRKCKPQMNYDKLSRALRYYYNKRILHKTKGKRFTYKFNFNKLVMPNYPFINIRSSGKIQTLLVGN
The note with it: protein: recombinant; tags: N-terminal GST; dsDNA, one strand shown. The procedure, abridged:
as §1

The next assay concerns the target ETV6 (Homo sapiens, UniProt P41212 1-452). The note with it: protein: recombinant; tags: N-terminal GST; dsDNA, one strand shown. The procedure, abridged:
as §1

ETV1, sequence (P50549 whole entry): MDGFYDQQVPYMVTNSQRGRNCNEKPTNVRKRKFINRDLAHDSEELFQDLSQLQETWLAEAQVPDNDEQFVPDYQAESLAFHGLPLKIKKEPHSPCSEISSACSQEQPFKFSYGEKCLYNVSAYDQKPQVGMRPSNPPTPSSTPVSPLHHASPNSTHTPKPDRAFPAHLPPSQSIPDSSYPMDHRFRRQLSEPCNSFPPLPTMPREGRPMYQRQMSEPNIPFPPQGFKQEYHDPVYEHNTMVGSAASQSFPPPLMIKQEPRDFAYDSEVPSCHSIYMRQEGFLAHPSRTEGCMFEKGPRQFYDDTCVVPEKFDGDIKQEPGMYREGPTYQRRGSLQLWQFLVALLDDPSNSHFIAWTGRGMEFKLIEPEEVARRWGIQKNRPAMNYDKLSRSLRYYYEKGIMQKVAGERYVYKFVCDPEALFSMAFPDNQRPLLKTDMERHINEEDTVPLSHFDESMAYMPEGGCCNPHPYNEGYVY
ETV5, sequence (P41161 whole entry): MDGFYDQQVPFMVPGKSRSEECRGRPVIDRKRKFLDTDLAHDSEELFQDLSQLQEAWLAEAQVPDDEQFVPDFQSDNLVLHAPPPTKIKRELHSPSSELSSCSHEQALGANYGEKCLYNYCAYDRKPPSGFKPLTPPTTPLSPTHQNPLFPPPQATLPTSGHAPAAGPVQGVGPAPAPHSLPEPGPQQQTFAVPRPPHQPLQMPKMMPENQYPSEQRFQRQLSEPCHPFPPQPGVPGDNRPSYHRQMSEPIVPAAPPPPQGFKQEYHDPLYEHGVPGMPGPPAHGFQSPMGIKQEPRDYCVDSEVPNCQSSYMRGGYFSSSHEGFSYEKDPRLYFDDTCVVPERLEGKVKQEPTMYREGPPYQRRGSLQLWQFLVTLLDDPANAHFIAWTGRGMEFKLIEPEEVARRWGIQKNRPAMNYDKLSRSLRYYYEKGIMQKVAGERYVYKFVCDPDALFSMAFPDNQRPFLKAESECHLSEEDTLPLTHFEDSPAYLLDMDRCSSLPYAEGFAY
ETV6, sequence (P41212 whole entry): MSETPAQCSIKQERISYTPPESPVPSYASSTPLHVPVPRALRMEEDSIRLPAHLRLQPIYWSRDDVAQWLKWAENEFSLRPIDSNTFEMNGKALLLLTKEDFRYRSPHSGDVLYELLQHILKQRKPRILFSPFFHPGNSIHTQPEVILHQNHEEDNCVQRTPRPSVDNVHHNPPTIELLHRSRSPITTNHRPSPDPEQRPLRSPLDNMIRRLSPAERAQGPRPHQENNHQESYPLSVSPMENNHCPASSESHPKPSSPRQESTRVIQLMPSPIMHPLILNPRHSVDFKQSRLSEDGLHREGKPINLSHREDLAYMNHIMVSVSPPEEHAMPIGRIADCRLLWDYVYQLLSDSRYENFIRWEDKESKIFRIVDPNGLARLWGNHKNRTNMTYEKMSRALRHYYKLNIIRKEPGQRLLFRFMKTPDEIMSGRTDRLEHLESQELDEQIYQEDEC
HSF1, sequence (Q00613 whole entry): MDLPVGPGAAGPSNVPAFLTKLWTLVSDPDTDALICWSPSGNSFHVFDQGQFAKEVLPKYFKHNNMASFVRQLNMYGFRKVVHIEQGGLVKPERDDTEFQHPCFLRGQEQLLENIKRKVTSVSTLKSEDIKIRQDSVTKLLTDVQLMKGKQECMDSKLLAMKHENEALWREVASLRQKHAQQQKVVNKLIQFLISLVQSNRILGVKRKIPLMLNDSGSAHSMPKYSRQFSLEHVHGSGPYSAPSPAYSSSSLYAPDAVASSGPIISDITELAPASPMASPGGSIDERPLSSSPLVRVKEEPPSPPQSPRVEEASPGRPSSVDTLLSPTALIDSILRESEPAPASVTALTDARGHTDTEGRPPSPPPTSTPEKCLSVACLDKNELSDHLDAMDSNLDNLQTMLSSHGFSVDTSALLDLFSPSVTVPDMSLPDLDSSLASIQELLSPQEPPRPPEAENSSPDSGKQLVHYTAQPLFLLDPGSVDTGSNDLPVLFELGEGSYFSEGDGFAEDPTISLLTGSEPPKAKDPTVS
ELF4, sequence (Q99607 whole entry): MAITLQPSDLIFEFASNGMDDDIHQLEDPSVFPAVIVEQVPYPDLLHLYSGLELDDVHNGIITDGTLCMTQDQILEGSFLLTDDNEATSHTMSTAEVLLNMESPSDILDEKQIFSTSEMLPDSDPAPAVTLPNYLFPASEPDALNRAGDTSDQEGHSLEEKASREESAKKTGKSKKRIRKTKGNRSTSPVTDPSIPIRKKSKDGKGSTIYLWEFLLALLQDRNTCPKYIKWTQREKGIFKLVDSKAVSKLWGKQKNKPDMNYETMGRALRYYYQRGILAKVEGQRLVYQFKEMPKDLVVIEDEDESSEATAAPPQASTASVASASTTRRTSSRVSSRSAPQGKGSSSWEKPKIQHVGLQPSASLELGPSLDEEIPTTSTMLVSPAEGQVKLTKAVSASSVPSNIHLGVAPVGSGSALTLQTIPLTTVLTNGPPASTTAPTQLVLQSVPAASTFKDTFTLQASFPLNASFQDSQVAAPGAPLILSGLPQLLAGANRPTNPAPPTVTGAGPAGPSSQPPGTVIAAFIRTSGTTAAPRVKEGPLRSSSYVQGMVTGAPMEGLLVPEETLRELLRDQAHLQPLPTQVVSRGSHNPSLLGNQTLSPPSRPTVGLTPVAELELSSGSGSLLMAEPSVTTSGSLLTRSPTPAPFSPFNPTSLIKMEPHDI

As for AACACA, the binding signal was 1.31 fold enrichment (6-mer frequency, TF over GST control) in the assay with FEV; 1.33 fold enrichment (6-mer frequency, TF over GST control) with ETV5; 1.13 fold enrichment (6-mer frequency, TF over GST control) in the assay with HSF1; 1.33 fold enrichment (6-mer frequency, TF over GST control) with SPIC; 1.32 fold enrichment (6-mer frequency, TF over GST control) with ELF4; 1.42 fold enrichment (6-mer frequency, TF over GST control) with ELK4. Moreover, the binding signal with ETV2 was 1.49 fold enrichment (6-mer frequency, TF over GST control); in the assay with ELF3 it was 1.26 fold enrichment (6-mer frequency, TF over GST control); with CRX it was 1.1 fold enrichment (6-mer frequency, TF over GST control); with ETV1, 1.27 fold enrichment (6-mer frequency, TF over GST control); in the assay with ERF it was 1.39 fold enrichment (6-mer frequency, TF over GST control); with ETV3L, 1.34 fold enrichment (6-mer frequency, TF over GST control). For the same sequence, the binding signal with ETS2 is 1.38 fold enrichment (6-mer frequency, TF over GST control); in the assay with SPDEF, 1.41 fold enrichment (6-mer frequency, TF over GST control); with ETV7, 1.46 fold enrichment (6-mer frequency, TF over GST control); with ELF5, 1.36 fold enrichment (6-mer frequency, TF over GST control); with ETV3, 1.35 fold enrichment (6-mer frequency, TF over GST control); with ETV6, 1.29 fold enrichment (6-mer frequency, TF over GST control).
